Anthrax LT inh = blocks cellular internalization of anthrax lethal toxin. Cells, anthrax lethal toxin internalization, FRET ratio (460/530). Potency, µM (titrated, usually from 40 µM), for inactives: at the top dose activity change, negative = inhibition, most hits filed as inhibitors. 0.67% of 70,000 active. AID 912; also: % is scaled to controls: 0 for no effect and ±100 for the full control effect; nearly all actives have a fitted effect of over 50% in size
AmpC inh no det = blocks E. coli AmpC beta-lactamase in absence of detergent | P00811 | AmpC nitrocefin hydrolysis, absorbance 480 nm, no detergent | Potency, µM (titrated, usually from 28.7 µM), for inactives: at the top dose activity change, negative = inhibition | 1.8% of 71,000 active | AID 585; also: % of control where 0% means no effect
Target sequence (P00811 whole entry, looked up): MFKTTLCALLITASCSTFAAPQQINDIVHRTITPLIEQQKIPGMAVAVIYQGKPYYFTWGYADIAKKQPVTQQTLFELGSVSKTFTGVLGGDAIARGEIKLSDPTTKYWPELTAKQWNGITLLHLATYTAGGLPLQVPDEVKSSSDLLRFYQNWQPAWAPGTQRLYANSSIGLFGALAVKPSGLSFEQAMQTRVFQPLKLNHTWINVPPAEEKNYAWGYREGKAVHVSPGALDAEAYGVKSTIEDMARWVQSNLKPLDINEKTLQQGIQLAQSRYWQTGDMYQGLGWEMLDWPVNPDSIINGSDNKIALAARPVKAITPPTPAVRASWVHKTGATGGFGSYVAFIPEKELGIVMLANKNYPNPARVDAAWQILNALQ
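AmpC in 20 mM phosphate buffer pH 7.0 was preincubated 15 min at room temperature with compounds. Nitrocefin (800 uM stock) was then added and hydrolysis followed at 480 nm every 20 s for 4 min.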
Prx2 Sm inh = inhibitors of Schistosoma mansoni peroxiredoxin 2 | S. mansoni Prx2 activity coupled to TGR/GSH (TGR is thioredoxin glutathione reductase), NADPH fluorescence loss, qHTS | Potency, µM | 0.07% of 65,000 active | AID 448
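qHTS, coupled TGR/Prx2 format; 15 min compound preincubation at RT; reaction started with H2O2 (2.5 mM aliquot); kinetic NADPH fluorescence decrease, ex 365/em 450 nm.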
AmpC det inh = inhibitors of E. coli AmpC beta-lactamase with detergent; P00811; purified AmpC, nitrocefin hydrolysis with detergent; Potency, µM (doses to about 28.7 µM), for the others: at the highest dose activity change, negative = inhibition; 0.09% of 71,000 active; AID 584; active = well fitted curve in the direction sought with a large enough effect; inconclusive = small, poorly fitted or top-dose-only effect; also: % is scaled to controls: 0 for no effect and ±100 for the full control effect
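E. coli AmpC (5.3 nM) in 20 mM phosphate pH 7.0 with 0.01% Triton X-100, preincubated 15 min RT with compound; nitrocefin (2 uL of 800 uM stock) hydrolysis followed by 480 nm absorbance every 20 s over 4 min.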
The depositor's hits bear a star; [ ] = dose if it differs, or a comment. Shown are actives, neighbours in structure and some others; about 2.6% of the full set was active somewhere. Unless noted, calls follow the shape of the full dose curve. Potency is read from the fitted curve at half-maximal effect.

O=c1cc(O)cc(/C=C\c2ccc(O)c(O)c2)o1 was read as Anthrax LT inh -1%, AmpC inh no det 6.3µM*, Prx2 Sm inh >57 and AmpC det inh -3%.
COc1cc2c(O)c3c(c(-c4ccc5c(c4)OCO5)c2cc1OC)C(=O)OC3 was read as Anthrax LT inh 0.02µM*, AmpC inh no det 6%, Prx2 Sm inh >57 and AmpC det inh 4%.
O=C1CCc2cc(S(=O)(=O)N3CCCC3C(=O)N3CCN(c4ccccc4F)CC3)ccc2N1 (stereo not drawn) was read as Anthrax LT inh -5%, AmpC inh no det 10%, Prx2 Sm inh >57 and AmpC det inh 5%.
`O=C1c2ccccc2C(Nc2ccc(S(=O)(=O)N3CCCCC3)cc2)N1c1ccccn1` (stereo not drawn) gave Anthrax LT inh inconclusive, AmpC inh no det 3.2µM*[single pt active], Prx2 Sm inh >57 and AmpC det inh 15%.
Screening Cc1nc2cc(-c3cccc(F)c3)nn2c(C)c1CCC(=O)NC(C)CCc1ccco1 (stereo not drawn) returned Anthrax LT inh inconclusive, AmpC inh no det 130% and AmpC det inh 13%.
CN(CC(=O)NC1CCCCCCC1)S(=O)(=O)c1cccc2cccnc12 was read as Anthrax LT inh -9%, AmpC inh no det 4µM*[single pt active], Prx2 Sm inh >57 and AmpC det inh 3%.
For O=S(=O)(Nc1nccs1)c1cc(Cl)ccc1Cl the results were Anthrax LT inh 2%, AmpC inh no det 10µM*[single pt active], Prx2 Sm inh >57 and AmpC det inh -5%.
Screening COC(=O)[C@H](NC(=O)c1cc(-c2ccccc2)nc2ccccc12)c1ccccc1 returned Anthrax LT inh 5µM*, AmpC inh no det 34%, Prx2 Sm inh >57 and AmpC det inh -1%.
For O=C(O)[C@@H](O)[C@@H](O)[C@@H]1[O][Sb][O][C@@H]1CO the results were Anthrax LT inh -4%[8 µM], AmpC inh no det 6%[5.75 µM], Prx2 Sm inh 0.86* and AmpC det inh -5%[5.75 µM].
Screening Oc1ccc(CNc2ccc(F)cc2)c2cccnc12 returned Anthrax LT inh -6%, AmpC inh no det 10µM*, Prx2 Sm inh inconclusive and AmpC det inh 1%.
Screening COc1ccc(CNc2ncncc2-c2cccc(NS(C)(=O)=O)c2)c(OC)c1 returned Anthrax LT inh -5%, AmpC inh no det 38%, Prx2 Sm inh >57 and AmpC det inh -4%.
Screening O=C(COc1ccc2ccccc2c1Br)N1CCN(c2ccccn2)CC1 returned Anthrax LT inh 13µM*, AmpC inh no det 64%, Prx2 Sm inh >57 and AmpC det inh 0%.
`O=C(CCN1C(=O)C2C3C=CC(C3)C2C1=O)NCCc1ccccc1` (stereo not drawn) gave Anthrax LT inh -10%, AmpC inh no det 17%, Prx2 Sm inh >57 and AmpC det inh -4%.
`Cc1ccc(-c2noc(-c3ccccc3Br)n2)cc1` gave Anthrax LT inh inconclusive, AmpC inh no det -17% and AmpC det inh 10%.
C=CCN1CCc2cccc3c2[C@@H]1Cc1ccc(O)c(O)c1-3 was read as Anthrax LT inh inconclusive, AmpC inh no det -13%, Prx2 Sm inh >57 and AmpC det inh 0%.
O=C=NC1CCCCC1 was read as Anthrax LT inh -3%, AmpC inh no det -3% and AmpC det inh 14%.
Screening Cc1cc(C)nc(SCC(=O)Nc2ccc(S(=O)(=O)Nc3onc(C)c3C)cc2)n1 returned Anthrax LT inh -5%, AmpC inh no det 7%, Prx2 Sm inh >57 and AmpC det inh 5%.
For COc1ccc(OC)c(C2CC(=O)N3CN(c4ccccc4F)CSC3=C2C#N)c1 (stereo not drawn) the results were Anthrax LT inh -7%, AmpC inh no det 4µM*[single pt active], Prx2 Sm inh >57 and AmpC det inh 12%.
For O=C(CCSc1nnc2scc(-c3ccccc3)n12)Nc1nc(-c2ccccc2)ns1 the results were Anthrax LT inh 12%, AmpC inh no det 5µM*, Prx2 Sm inh >57 and AmpC det inh -4%.
CCn1cc(C(=O)NC2CCCCC2)c(=O)c2cc(S(=O)(=O)N(C)C)ccc21 was read as Anthrax LT inh -9%, AmpC inh no det 4µM*[single pt active], Prx2 Sm inh >57 and AmpC det inh 11%.
Screening O=[N+]([O-])c1ccc2c(c1)S(=O)c1ccccc1-2 (stereo not drawn) returned Anthrax LT inh 3%[8 µM], AmpC inh no det 1%[5.75 µM], Prx2 Sm inh >57 and AmpC det inh -6%[5.75 µM].
Screening CCOC(=O)CSCc1nc(-c2ccc(Cl)cc2)oc1C returned Anthrax LT inh inconclusive, AmpC inh no det 4µM*[single pt active], Prx2 Sm inh >57 and AmpC det inh 25%.
Screening CC[N+](CC)(CC)CC[C@](O)(c1ccccc1)C1CCCCC1 returned Anthrax LT inh 5%[3.58 µM], AmpC inh no det 6%[12.8 µM], Prx2 Sm inh >57 and AmpC det inh 0%[12.8 µM].
Screening CCNc1ncc2nc(CCc3ccccc3)c(=O)n(-c3ccccc3)c2n1 returned Anthrax LT inh inconclusive, AmpC inh no det 14%, Prx2 Sm inh >57 and AmpC det inh 0%.
N#Cc1cccc(-c2nccc(-n3ccnc3)n2)c1 was read as Anthrax LT inh -9%, AmpC inh no det 12%, Prx2 Sm inh inconclusive and AmpC det inh 4%.
Screening O=C(CN1CCCCC1)Nc1ccc(S(=O)(=O)N2CCCCCC2)cc1 returned Anthrax LT inh -4%, AmpC inh no det 1%, Prx2 Sm inh >57 and AmpC det inh -7%.
`CCN(CC)CCNC(=O)c1cn(C)c2ccc(S(=O)(=O)N(C)C3CCCCC3)cc2c1=O` gave Anthrax LT inh 4µM*, AmpC inh no det 4µM*[single pt active], Prx2 Sm inh >57 and AmpC det inh 12%.
`CC(=O)Nc1ccc(C(=O)CCl)cc1` gave Anthrax LT inh 13µM*, AmpC inh no det -9% and AmpC det inh 9%.
O=C(c1ccc(NC2=NC3CS(=O)(=O)CC3S2)cc1)N1CCN(C(=O)c2ccco2)CC1 (stereo not drawn) was read as Anthrax LT inh -5%, AmpC inh no det 4µM*[single pt active], Prx2 Sm inh >57 and AmpC det inh 12%.
Screening Cc1ccc(NC(=[OH+])c2cc3ccccc3cc2O)c(C)c1.Cc1ccc(NC(=[OH+])c2cc3ccccc3cc2O)c(C)c1.[Ni] returned Anthrax LT inh inconclusive, AmpC inh no det inconclusive, Prx2 Sm inh >57 and AmpC det inh -4%[5.75 µM].
`CCC(C)NC(=O)c1cn(CC)c2ccc(S(=O)(=O)N(C)C)cc2c1=O` (stereo not drawn) gave Anthrax LT inh 5%, AmpC inh no det 86%, Prx2 Sm inh >57 and AmpC det inh 8%.
`N#Cc1c(-c2ccccc2)cc(-c2ccco2)c(C#N)c1N` gave Anthrax LT inh inconclusive, AmpC inh no det 6.3µM* and AmpC det inh 12%.
`CCOC(=O)C1CCCN(c2c(NCCCN(C)Cc3ccccc3)c(=O)c2=O)C1` (stereo not drawn) gave Anthrax LT inh -11%, AmpC inh no det -4%, Prx2 Sm inh >57 and AmpC det inh -3%.
CC(C)NC(=O)N1CCCC2(CCN(C(=O)c3cccc(F)c3)CC2)C1 was read as Anthrax LT inh 0%, AmpC inh no det 2%, Prx2 Sm inh >57 and AmpC det inh -1%.
COC(=O)CSCc1nc2ccccc2[nH]c1=O was read as Anthrax LT inh 6%, AmpC inh no det 4µM*[single pt active], Prx2 Sm inh >57 and AmpC det inh 22%.

Assay outcomes (PubChem)
